Test results: PubChem BioAssay AID485318 (Broad Institute, 2010)
Hit rate of the full screen: of about 1,400 compounds, fewer than 10 were called active.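 The calls were made as follows: active = fluorescence-lowering compounds whose fitted half-maximal concentration is at or below ten times the highest valid dose tested; inconclusive = flat curve at 30 to 70% inhibition, or poor fit; inactive = the rest.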 The list is a sample of the results.

molecular target: Histone deacetylase 3 (Homo sapiens) (UniProt O15379); test: inhibition of human HDAC3 enzymatic activity – biochemical, fluorescence, cherry-picked samples, counter-screen for JMJD2C/GASC1 demethylase inhibitor project, dose response (AID 485318); conditions: recombinant HDAC3, fluorogenic peptide/trypsin coupled; series mostly up to 12 µM;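 also: enzyme preincubated with compound before substrate and trypsin were added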
Sequence (O15379 whole entry, looked up): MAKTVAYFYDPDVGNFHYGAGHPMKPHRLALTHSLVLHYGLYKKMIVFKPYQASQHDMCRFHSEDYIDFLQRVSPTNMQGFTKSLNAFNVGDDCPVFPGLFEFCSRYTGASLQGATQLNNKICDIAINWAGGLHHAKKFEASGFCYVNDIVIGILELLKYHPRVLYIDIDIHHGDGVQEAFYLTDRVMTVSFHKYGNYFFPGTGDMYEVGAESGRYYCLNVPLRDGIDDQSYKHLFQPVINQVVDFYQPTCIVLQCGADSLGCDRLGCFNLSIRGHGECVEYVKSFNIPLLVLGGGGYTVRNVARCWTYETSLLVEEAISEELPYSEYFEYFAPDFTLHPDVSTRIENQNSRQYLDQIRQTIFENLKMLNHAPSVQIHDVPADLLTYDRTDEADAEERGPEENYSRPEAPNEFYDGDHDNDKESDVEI

Compound | outcome
CC(=O)N1CCN(c2ccc(NC(=O)c3ccc4ccccc4c3)cc2)CC1 | inactive
CCN(CC)C(CNS(=O)(=O)c1ccc(Cl)cc1)c1ccccc1 (stereo unspecified) | inactive
CCNC(=S)NC(=NCc1cccnc1)Nc1nc(C)cc(C)n1 | inactive
Cc1ccc(N2NC3(CCN(C(N)=O)CC3)NC2=O)cc1 | inactive
C=CCNC(=S)NNC(=O)COc1cccc(Cl)c1 | inactive
O=C(O)c1ccccc1OCCOc1ccccc1C(=O)O | inactive
O=C1NCCC/C1=N/Nc1ccc(F)cc1 | inactive
CC(C)NC(=O)N(C)C[C@H]1Oc2ccc(NS(=O)(=O)c3ccccc3)cc2C(=O)N([C@H](C)CO)C[C@H]1C | inactive
COc1ccc(-n2cc(C(=O)O)c3ccccc3c2=O)cc1 | inactive
O=C(C1CCCCC1)N1CCC(c2nc3c(nnn3Cc3c(F)cccc3Cl)c(=O)[nH]2)CC1 | inactive
Cc1ccc(C)c(Cn2c(C(=O)OC(C)C)cc3c2ccn3C)c1 | inactive
NC(=O)COc1cccc2cccnc12 | inactive
Cn1c(=O)c2[nH]c(=O)cnc2n(C)c1=S | inactive
Cn1nc(N)nc1N1CCN(c2ccc(F)cc2)CC1 | inactive
NS(=O)(=O)c1ccc(CNC(=S)Nc2ccc(F)c(Cl)c2)cc1 | inactive
O=C(O)c1ccc2c(c1)C(=O)N(CCC1=CCCCC1)C2=O | inactive
CC(C)N(Cc1ccccc1)C(=O)COC(=O)c1ccc2c(c1)OCCO2 | inactive
NC(=O)NC(=O)CSc1nnc(-c2ccco2)n1Cc1ccccc1 | inactive
O=C(OCc1nnc(-c2ccccc2)o1)c1cc(S(=O)(=O)N2CCOCC2)c(Cl)cc1Cl | inactive
COc1ccc(C)cc1NC(=O)CN(C)S(=O)(=O)c1ccc2c(c1)CC(C)N2C(C)=O (stereo unspecified) | inactive
OC[C@H]1O[C@@H]2O[C@H]3[C@H](O)[C@@H](O)[C@@H](O[C@H]4[C@H](O)[C@@H](O)[C@@H](O[C@H]5[C@H](O)[C@@H](O)[C@@H](O[C@H]6[C@H](O)[C@@H](O)[C@@H](O[C@H]7[C@H](O)[C@@H](O)[C@@H](O[C@H]1[C@H](O)[C@H]2O)O[C@@H]7CO)O[C@@H]6CO)O[C@@H]5CO)O[C@@H]4CO)O[C@@H]3CO | inactive
Cc1ccc(C(=O)NCC(=O)OCC(=O)Nc2ccc(Cl)cc2C(F)(F)F)cc1C | inactive
O=c1[nH]cnc2c1c(-c1ccccc1)cn2-c1ccccc1 | inactive
Cc1nc2nc(C)c(CCC(=O)NCc3ccc4c(c3)OCO4)c(C)n2n1 | inactive
O=c1[nH]cc(N2CCCCCC2)c(=O)[nH]1 | inactive
O=C(NCc1nnc(SCC(=O)N2CCCCC2)o1)c1c(F)cccc1F | inactive

Compound | outcome
O=C(c1cccs1)N1CCN(S(=O)(=O)c2ccc(F)cc2)CC1 | inactive
O=C(CSc1nnnn1-c1ccc(Cl)cc1)N1CCc2ccccc2C1 | inactive
CN(C)c1ccc(C(=O)OCC(=O)N2CCCC2)cc1 | inactive
Cc1ccc(S(=O)(=O)NCCC(=O)OCC(=O)Nc2ccccc2Cl)cc1 | inactive
Cc1ccc(S(=O)(=O)NC(=O)NCc2ccc(Cl)cc2)cc1 | inactive
O=c1cc(N/N=C/c2ccccc2)[nH]c(=O)[nH]1 | inactive
COc1ccc(NC(=O)N(C)C[C@H]2Oc3c(NS(=O)(=O)c4cccs4)cccc3C(=O)N([C@H](C)CO)C[C@@H]2C)cc1 | inactive
COCCCNC(=S)NNC(=O)c1ccccn1 | inactive
Cc1ccc(OCCSc2nnc(-c3cccs3)n2C)cc1 | inactive
CCCC(=O)Nc1ccc(Oc2ccc(NC(=O)CCC)cc2)cc1 | inactive
COCCCn1c(SCC(=O)NCc2ccco2)nc2sc3c(c2c1=O)CCC3 | inactive
CC(C)(C)c1ccc(-c2csc(NNC3=NCCCCC3)n2)cc1 | inactive
CC(OC(=O)c1ccc([N+](=O)[O-])s1)C(=O)Nc1ncc(Cl)cc1Cl (stereo unspecified) | inactive
O=C(c1ccc(Cn2cc([N+](=O)[O-])cn2)o1)N1CCCCCC1 | inactive
COc1ccccc1C(=O)OCc1c(-c2ccccc2)ncc2ccccc12 | inactive
Cc1ccc2nc(-c3cccc(NS(C)(=O)=O)c3)cc(-c3ccccc3)c2c1 | inactive
COC(=O)C1=C(C)N(CCc2cc(OC)c(OC)c(OC)c2)C(=O)N[C@H]1c1cccs1 | inactive
COc1ccc(CNCC(=O)Nc2sccc2C#N)cc1 | inactive
Cc1nn(-c2cccc(C(=O)O)c2)c(C)c1Oc1ccccc1O | inactive
CCSCC1COC(c2cccn2Cc2ccc(C)cc2)=N1 (stereo unspecified) | inactive
COC(=O)CCC(=O)N1CCOCCOCCN(C(=O)CCC(=O)OC)CCOCCOCC1 | inactive
O=C1c2sc3nc4c(c(=O)n3c2C(=O)N1c1ccccc1)CCC4 | inactive
CC(=O)OC(C(=O)NCc1ccc2c(c1)OCO2)c1ccccc1Cl (stereo unspecified) | inactive
CCC(=O)Nc1cc2c(cc1C(=O)CC)OCCO2 | inactive
CCOC(=O)c1cc2n(n1)C(C(F)(F)F)CC(C)N2 (stereo unspecified) | inactive
CCCCNC(=O)c1nn2cc(Br)cnc2c1Br | inactive

Compound | outcome
Clc1ccc(N=c2ssnc2Cl)nc1 | inactive
O=C(c1ccsc1)N1CCN(C(=O)c2cccs2)CC1 | inactive
COc1ccc2sc(-c3ccc(S(C)(=O)=O)cc3)c(C#CCO)c2c1 | inactive
COc1ccc(CCN=C(NS(=O)(=O)c2ccc(Cl)cc2)c2ccccc2)cc1 | inactive
CCN(CC)CCSc1nc2ccccc2c(=S)n1-c1ccccc1 | inactive
O=C(Cn1nc(-c2ccc(Cl)cc2)ccc1=O)NCC1COCCO1 (stereo unspecified) | inactive
CCC(C)(C)NC(=O)C(c1ccc(C)o1)N(Cc1cccs1)C(=O)Cn1nnc2ccccc21 (stereo unspecified) | inactive
CCC(=O)N1CCc2cc(Br)cc(S(=O)(=O)CC(=O)OC)c21 | inactive
CCN(CC(=O)Nc1ccc2c(c1)OCCO2)C(=O)CC1CCCC1 | inactive
O=C(CSc1nc(O)c(Cc2ccccc2)c(=O)[nH]1)c1ccccc1 | inactive
Cc1ccc(CSc2ncnc3onc(C)c23)cc1 | inactive
CCOC(=O)c1c(NC(=O)c2cc(-c3ccc(O)cc3)on2)sc(C(C)=O)c1C | inactive
C[C@@H](CN1CCC[C@H]1CN1C(N)=NC[C@@H]1Cc1ccccc1)N1C[C@@H](Cc2ccccc2)N(CCc2ccc(Cl)c(Cl)c2)C1=N | inactive
O=C(CSc1nc(-c2ccco2)cc(C(F)(F)F)n1)Nc1ccc(C(=O)N2CCCCC2)cc1 | inactive
COc1cccc(OC)c1C(=O)NC(=S)N1CCOCC1 | inactive
COc1cccc(-n2nnc3c(=O)n(Cc4ccccc4F)cnc32)c1 | inactive
CCn1c(SCC(=O)NCc2ccco2)nnc1-c1cccs1 | inactive
CSc1nc(N)nc2c1ncn2CC(=O)N[C@H](C)c1cccc2ccccc12 | inactive
COC(=O)C1=C(C)N(Cc2ccccc2)C(=NCCc2c[nH]c3ccccc23)N[C@H]1c1ccccc1 | inactive
CC(=O)c1c(C)[nH]c(C(=O)NCCC2=CCCCC2)c1C | inactive
COc1ccc(S(=O)(=O)Nc2ccc3c(c2)CC(=O)N([C@@H](C)CO)C[C@H](C)[C@@H](CN(C)S(=O)(=O)c2ccc(F)cc2)O3)cc1 | inactive
COc1ccccc1NC(=O)COC(=O)c1[nH]c(=O)[nH]c(=O)c1N | inactive
Cc1cccc(N2CC(C(=O)Nc3nnc(SCC(=O)Nc4nccs4)s3)CC2=O)c1 (stereo unspecified) | inactive
CN(C)c1nc(C(=O)Nc2ccccc2)nc(N(C)C)n1 | inactive
CCOc1ccc(-c2nc(CSCC(=O)NC3CCCc4ccccc43)c(C)o2)cc1 (stereo unspecified) | inactive
Cc1cc2cc3c(cc2nc1SCC(=O)N1CCOCC1)OCO3 | inactive

Compound | outcome
CC(C)(C)OC(=O)CNC(=O)c1[nH]cnc1C(=O)N[C@@H](CCCCN)C(=O)OC(C)(C)C | inactive
COc1ccc(OC)c(Nc2nnc(C)c(=O)[nH]2)c1 | inactive
O=C(O)CCCNC(=O)c1cccc(C(=O)NCCCC(=O)O)n1 | inactive
O=C(O)c1cc(O)c2c(c1)[C@@H]([C@H]1c3cc(C(=O)O)cc(O)c3C(=O)c3c(O[C@@H]4O[C@H](CO)[C@@H](O)[C@H](O)[C@H]4O)cccc31)c1cccc(O[C@@H]3O[C@H](CO)[C@@H](O)[C@H](O)[C@H]3O)c1C2=O | inactive
CN(C)CCNC(=O)c1onc(CSc2ccncc2)c1C(=O)NCCN(C)C | inactive
N#CC(C(=O)NCCc1ccccc1)c1nc2ccccc2nc1N1CCOCC1 (stereo unspecified) | inactive
COc1ccc(NC(=O)CNC(=O)c2nn(-c3ccc(OC)c(Cl)c3)c(=O)c3ccccc23)c(OC)c1 | inactive
Cc1ccc(-c2noc(C3CCN(S(C)(=O)=O)CC3)n2)o1 | inactive
Cc1nnc(N2C(=O)c3cccc4c([N+](=O)[O-])ccc(c34)C2=O)s1 | inactive
CCOC(=O)CCCCCC(=O)Nc1ccc2c(c1)CC(=O)N([C@@H](C)CO)C[C@H](C)[C@@H](CN(C)C(=O)Nc1ccc3c(c1)OCO3)O2 | inactive
CSc1ccccc1C(=O)Nc1ccc(C)c(C)c1 | inactive
CC(C)N(C(=O)[C@H]1CC(CC(=O)NCc2cccc(C(F)(F)F)c2)C(=O)N2CCc3c([nH]c4ccccc34)[C@]12C)C(C)C (stereo partly specified) | inactive
N#Cc1ccc(C23OCCN2CCn2nc4ccccc4c23)cc1 (stereo unspecified) | inactive
CCc1ccc(NC(=O)C/C(C)=N/NC(=O)COc2ccc(C)cc2Br)cc1 | inactive
COc1ccc(-c2csc(NNC3=NCCCCC3)n2)cc1 | inactive
CC1(C)C2CCC1(CS(=O)(=O)N1CCN(c3ccccc3F)CC1)C(=O)C2 (stereo unspecified) | inactive
Cc1ccc(O)c(C(=O)c2cc(C#N)c(=O)n(CC3CCCO3)c2)c1 (stereo unspecified) | inactive
CCOC(=O)c1ccc2c(c1)nc(COc1ccc3ccccc3c1)n2CC | inactive
O=C(NCc1ccccn1)c1ccc(OC2CCN(Cc3cccs3)CC2)cc1 | inactive
CCOC(=O)c1sc(Nc2nc(OC)cc(OC)n2)nc1C | inactive
CN(C)C(=O)c1cccc(-c2csc(N3CCC(C(N)=O)CC3)n2)c1 | inactive
COc1ccc(-c2ccc3oc(-c4ccsc4)cc(=O)c3c2)cn1 | inactive
COc1ccc(CCNC(=O)c2cccc(NS(=O)(=O)c3ccccc3F)c2)cc1OC | inactive
